Records with an inconclusive call do not appear. Active and inactive are the calls of the source. Unless noted, calls follow the shape of the dose curve; as a rule, active = well fitted curve in the direction sought with a large enough effect; inconclusive = small, poorly fitted or top-dose-only effect, or another doubt; inactive = no such curve, though single readings can be large; an effect the other way counts as inactive or inconclusive.
Tests used:
[1] = biological target: Cytochrome P450 2C9 (Homo sapiens) (UniProt P11712); test: Cytochrome P450 family 2 subfamily C member 9 (CYP2C9) small molecule antagonists: luciferase biochemical (cell-free) qHTS assay (AID 1645842; active = well fitted curve in the direction sought with a large enough effect in the repeat runs; an effect the other way counts as inactive or inconclusive; also: nearly all actives have a fitted effect of over 55% in size; also: potency is read from the fitted curve at half-maximal effect; as to activity change, negative = inhibition: % is scaled to controls: 0 for no effect and ±100 for the full control effect)
Cytochrome P450 2C9 (Homo sapiens), sequence (P11712 whole entry, looked up): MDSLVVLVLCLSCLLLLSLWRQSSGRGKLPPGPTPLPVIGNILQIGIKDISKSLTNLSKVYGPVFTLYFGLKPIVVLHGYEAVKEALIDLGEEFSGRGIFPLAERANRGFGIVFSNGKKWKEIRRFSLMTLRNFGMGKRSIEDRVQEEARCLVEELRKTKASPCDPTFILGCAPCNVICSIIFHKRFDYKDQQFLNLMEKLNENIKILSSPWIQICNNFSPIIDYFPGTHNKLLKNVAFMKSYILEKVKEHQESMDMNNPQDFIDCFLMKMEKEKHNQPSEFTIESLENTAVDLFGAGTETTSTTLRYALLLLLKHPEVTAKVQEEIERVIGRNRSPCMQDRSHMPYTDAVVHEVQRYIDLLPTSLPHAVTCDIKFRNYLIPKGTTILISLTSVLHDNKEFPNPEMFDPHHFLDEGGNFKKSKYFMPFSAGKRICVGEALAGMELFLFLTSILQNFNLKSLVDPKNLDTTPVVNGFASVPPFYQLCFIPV
Procedure, shortened: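 Luminescence, after 20 min with luciferin detection reagent, reflected CYP2C9 turnover during a 1 h NADPH-driven reaction at 37C. Enzyme-substrate mix contained 0.4% bovine serum albumin and was preincubated with compound 10 min at room temperature.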

[2] = biological target: Catechol O-methyltransferase (Homo sapiens) (UniProt P21964); test: Confirmatory Screen for Target Class Profiling of Small Molecule Inhibitors of Methyltransferases (AID 1745852; calls by dose curve; as to activity change, negative = inhibition: % is scaled to controls: 0 for no effect and ±100 for the full control effect); details: MTase-Glo luminescence, SAH detection, recombinant enzyme; measured here: COMT max response; stronger effect = lower value
Catechol O-methyltransferase (Homo sapiens), sequence (P21964 whole entry, looked up): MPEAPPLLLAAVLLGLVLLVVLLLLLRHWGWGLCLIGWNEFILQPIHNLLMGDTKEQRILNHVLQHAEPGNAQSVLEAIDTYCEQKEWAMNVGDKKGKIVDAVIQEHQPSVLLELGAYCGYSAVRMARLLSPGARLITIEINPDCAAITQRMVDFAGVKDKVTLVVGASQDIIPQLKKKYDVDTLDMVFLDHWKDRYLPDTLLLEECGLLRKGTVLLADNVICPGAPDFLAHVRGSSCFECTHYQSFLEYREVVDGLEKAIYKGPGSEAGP

[3] = biological target: Guanidinoacetate N-methyltransferase (Homo sapiens) (UniProt Q14353); test: as above; details: activity change, negative = inhibition: at 57.3 µM (top of the series) unless noted
[4] = biological target: Nicotinamide N-methyltransferase (Homo sapiens) (UniProt P40261); test: as above; details: MTase-Glo luminescence, SAH detection, recombinant enzyme; measured here: NNMT max response; stronger effect = lower value
Nicotinamide N-methyltransferase (Homo sapiens), sequence (P40261 whole entry, looked up): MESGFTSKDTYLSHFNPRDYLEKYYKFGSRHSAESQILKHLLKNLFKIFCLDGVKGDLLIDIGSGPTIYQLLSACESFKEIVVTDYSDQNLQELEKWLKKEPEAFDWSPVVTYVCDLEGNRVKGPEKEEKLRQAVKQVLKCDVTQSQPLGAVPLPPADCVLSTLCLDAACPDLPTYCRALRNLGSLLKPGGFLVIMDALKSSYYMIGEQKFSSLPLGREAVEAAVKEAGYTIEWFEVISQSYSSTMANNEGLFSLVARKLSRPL

[5] = biological target: Phenylethanolamine N-methyltransferase (Homo sapiens) (UniProt P11086); test: as above; details: MTase-Glo luminescence, SAH detection, recombinant enzyme; measured here: PNMT max response; stronger effect = lower value
Phenylethanolamine N-methyltransferase (Homo sapiens), sequence (P11086 whole entry, looked up): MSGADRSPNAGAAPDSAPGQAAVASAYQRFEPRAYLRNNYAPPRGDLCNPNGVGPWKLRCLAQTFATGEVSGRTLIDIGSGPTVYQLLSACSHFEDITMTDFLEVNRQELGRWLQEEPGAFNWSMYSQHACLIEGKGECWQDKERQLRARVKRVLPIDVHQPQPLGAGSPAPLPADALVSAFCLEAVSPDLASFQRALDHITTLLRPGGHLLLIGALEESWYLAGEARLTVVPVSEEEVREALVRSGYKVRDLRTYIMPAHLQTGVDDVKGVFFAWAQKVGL

[6] = Primary fluorescence-based thiol-reactive (MSTI) qHTS assay for identification of artifact compounds. (AID 1845221);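 also: thiol-reactive compounds lower the probe fluorescence signal; nearly all actives have a fitted effect of over 65% in size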
Procedure, shortened: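 Probe: MSTI 4 uM, PBS pH 7.4, 2% DMSO. Incubation 1 h, RT, light-protected. Readout fluorescence 525/598 nm.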

[7] = tested on: CRL-7250; test: Cytotoxic Profiling of Annotated Libraries Using Quantitative High-Throughput Screening (AID 1296008); details: Five cell lines viability, CellTiter-Glo ATP luminescence, 48-72 h; max response: stronger effect = lower value; also: nearly all actives have a fitted effect of over 60% in size; also: potency is read from the fitted curve at half-maximal effect; as to max response: % is scaled to controls: 0 for no effect and ±100 for the full control effect
Procedure, shortened: (§1)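 Cells exposed to compounds for 48 or 72 hr at 37 degrees Celsius. Viability read as ATP-coupled luminescence with CellTiter-Glo after 10 min at room temperature.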

[8] = tested on: CAOV3; test: Primary qHTS to identify gynecologic anti-cancer compounds using libraries of approved drugs and bioactive compounds (AID 1345084); details: Gynecologic cancer cell panel viability, ATPlite luminescence, 48 h; series mostly up to 57.5 µM; also: nearly all actives have a fitted effect of over 55% in size; also: potency is read from the fitted curve at half-maximal effect
Procedure, shortened: (§2)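 Cell viability after 48 h drug treatment, ATPlite luminescence readout; five doses.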

[9] = biological target: Cytochrome P450 2D6 (Homo sapiens) (UniProt P10635); test: Cytochrome P450 family 2 subfamily D member 6 (CYP2D6) small molecule antagonists: luciferase biochemical (cell-free) qHTS assay (AID 1645840; active = well fitted curve in the direction sought with a large enough effect in the repeat runs; an effect the other way counts as inactive or inconclusive; also: nearly all actives have a fitted effect of over 55% in size; also: potency is read from the fitted curve at half-maximal effect)
Cytochrome P450 2D6 (Homo sapiens), sequence (P10635 whole entry, looked up): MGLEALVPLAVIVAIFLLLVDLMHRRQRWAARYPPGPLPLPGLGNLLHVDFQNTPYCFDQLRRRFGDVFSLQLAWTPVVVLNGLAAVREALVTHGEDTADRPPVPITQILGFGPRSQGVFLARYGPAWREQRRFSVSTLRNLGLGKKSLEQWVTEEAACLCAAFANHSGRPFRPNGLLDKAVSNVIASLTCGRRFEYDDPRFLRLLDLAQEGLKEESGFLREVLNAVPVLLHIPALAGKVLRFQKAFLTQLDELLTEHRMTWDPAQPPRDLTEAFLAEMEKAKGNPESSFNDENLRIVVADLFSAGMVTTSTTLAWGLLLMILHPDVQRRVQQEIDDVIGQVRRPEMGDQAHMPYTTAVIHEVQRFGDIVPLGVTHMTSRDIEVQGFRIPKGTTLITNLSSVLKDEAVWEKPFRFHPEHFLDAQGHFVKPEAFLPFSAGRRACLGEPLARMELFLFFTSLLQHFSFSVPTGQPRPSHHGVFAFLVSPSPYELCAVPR
Procedure, shortened: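 P450-Glo luminescent screen: recombinant CYP2D6 enzyme–proluciferin substrate mix preincubated with compound 10 min at room temperature, then NADPH regeneration added for 1 h at room temperature. Detection reagent added for 20 min; luciferin light read as relative luminescence units.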

[10] = tested on: HaCat; test: Cytotoxic Profiling of Annotated Libraries Using Quantitative High-Throughput Screening (AID 1296008); details: Five cell lines viability, CellTiter-Glo ATP luminescence, 48-72 h; max response: stronger effect = lower value; also: nearly all actives have a fitted effect of over 60% in size; also: potency is read from the fitted curve at half-maximal effect; as to max response: % is scaled to controls: 0 for no effect and ±100 for the full control effect
Procedure, shortened: as §1

[11] = tested on: SKOV3; test: Primary qHTS to identify gynecologic anti-cancer compounds using libraries of approved drugs and bioactive compounds (AID 1345084); details: Gynecologic cancer cell panel viability, ATPlite luminescence, 48 h; series mostly up to 57.5 µM; also: nearly all actives have a fitted effect of over 55% in size; also: potency is read from the fitted curve at half-maximal effect
Procedure, shortened: as §2

[12] = P-glycoprotein substrates identified in KB-8-5-11 adenocarcinoma cell line, qHTS therapeutic library screen (AID 1346987); also: nearly all actives have a fitted effect of over 65% in size; also: potency is read from the fitted curve at half-maximal effect
Procedure, shortened: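 KB-8-5-11, a colchicine-selected P-gp-overexpressing KB-3-1 subline, was grown without colchicine for the assay. Cells were seeded at 500 cells/well, dosed in concentration-response and incubated 72 h at 37 degree C, 5% CO2. Viability was read by CellTiter-Glo luminescence.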

[13] = qHTS to identify inhibitors of the type 1 interferon - major histocompatibility complex class I in skeletal muscle: primary screen against the NCATS Mechanism Interrogation Plate v5.0 (MIPE) Libary (AID 1347411);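 also: plate controls were vehicle for no effect and reference inhibitor for full effect; nearly all actives have a fitted effect of over 65% in size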
Procedure, shortened: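 Immortalized human myoblasts (C25cl48) with HiBit knocked into endogenous HLA-B*08:01 were stimulated with 4 ng/ml IFN-beta and given compounds in 11-point 1:3 titration from 46 uM. After 24 h at 37 C, lytic HiBiT luminescence was read.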

[14] = qHTS drug screen for cell cycle checkpoint inhibitors in PARPi-resistant BRCA-mutant ovarian cancer cell lines. (AID 1963452; calls by dose curve); details: PEO1/OlaR viability, CellTiter-Glo luminescence, 96 h, stronger effect = lower value
Procedure, shortened: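 PEO1, PEO4 and PEO1/OlaR ovarian cancer cells, 600 per well, exposed 96 h at 37C to a dilution series. Viability read by CellTiter-Glo luminescence, normalized to DMSO and empty wells; activity summarized as Z-AUC.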

[15] = tested on: Zika virus NS2B-NS3 protease (linked construct); test: Confirmatory screen NINDS AMC qHTS for Zika virus inhibitors (AID 1347152); also: potency is read from the fitted curve at half-maximal effect; nearly all actives have a fitted effect of over 70% in size
Procedure, shortened: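 Linked NS2B-NS3 protease, 1 nM, in 10 mM Tris-HCl pH 8.0, 0.01% Tween 20; compounds preincubated 15 min at room temperature. Nle-KRR-AMC 10 microM (Km 18.3 µM); 15-min fluorescence change (340/450 nm) fitted to 4-parameter Hill.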

[16] = Confirmatory screen NINDS Rhodamine qHTS for Zika virus inhibitors (AID 1347161); also: potency is read from the fitted curve at half-maximal effect; nearly all actives have a fitted effect of over 60% in size
Procedure, shortened: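 Each compound, titrated, sat 15 min with 25 nM linked protease before 1.5 microM Rhodamine110 substrate went in. Fluorescence gain over the next 15 min, in pH 8.0 Tris with Tween 20, gave Hill-fitted curves.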

[17] = tested on: Zika virus NS2B-NS3 protease (linked construct); test: 384 well plate NINDS Rhodamine confirmatory qHTS for Zika virus inhibitors (AID 1347164);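 also: fluorescence from protease cleavage of Ac-LKRR-rhodamine 110 substrate; potency is read from the fitted curve at half-maximal effect; nearly all actives have a fitted effect of over 65% in size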
Procedure, shortened: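 Linked NS2B-NS3 protease (final 5, 30 or 60 nM) preincubated ~15 minutes with compounds, then 10 microM Ac-LKRR-Rhodamine 110 added. Fluorescence (485/538 nm) read after 25 minutes at room temperature, normalized to no-enzyme and no-inhibitor controls.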

[18] = measured here: PEO1 parental Z-AUC

CN(C)CCCNc1nc(CN2CCN(C(c3ccc(Cl)cc3)c3ccc(Cl)cc3)CC2)nc2ccccc12
Potency [1]: inactive
activity [2]: 2.87%
activity change, negative = inhibition [3]: 0%
activity [4]: -46.9%
activity [5]: -0.0137%
Potency [6]: inactive
max response [7]: 1.9% (inactive)
Potency [8]: inactive

CCC[C@@H](NC(=O)N1C(=O)C(CC)(CC)[C@@H]1Oc1ccc(C(=O)N2CCN(C)CC2)cc1)c1ccc2c(c1)OCO2
Potency [9]: 16.9 µM (active)
Potency [1]: 3.38 µM (active)
max response [7]: -1.89% (inactive)
outcome [10]: inactive
Potency [8]: inactive
Potency [11]: inactive

C=C1CC[C@@H]2[C@](C)(CO)[C@H](O)CC[C@@]2(C)[C@@H]1C/C=C1/C(=O)OC[C@@H]1O
Potency [6]: inactive
max response [7]: -17.3% (inactive)
outcome [10]: inactive

CCC(=O)c1cc(-c2ccc(Cl)cc2)n(-c2ccc(S(N)(=O)=O)cc2)c1C
Potency [6]: inactive
outcome [7]: inactive
Potency [8]: inactive

C/C=C(/COC(=O)/C(C)=C/C)C(=O)OC/C=C/c1ccc(OC)cc1
Potency [6]: inactive
max response [7]: -7.59% (inactive)
outcome [10]: inactive
Potency [8]: inactive
Potency [11]: inactive

COc1cc(O)ccc1OCCNCC(O)COc1cccc2[nH]c3ccccc3c12 (stereo not drawn)
max response [7]: -16.8% (inactive)
outcome [10]: inactive

Cc1ccccc1C(=O)Nc1ccc(C(=O)N2CCC[C@@H](O)c3cc(Cl)ccc32)c(C)c1
Potency [1]: 12 µM (active)
Potency [6]: inactive
max response [7]: -3.25% (inactive)
max response [10]: -22.4% (inactive)
Potency [8]: inactive

O=C(c1ccc(F)c(F)c1Nc1ccc(I)cc1F)N1CC(O)(C2CCCCN2)C1 (stereo not drawn)
Potency [12]: 18.4 µM (active)
Potency [6]: inactive
Potency [7]: 9.2 µM (active)
Potency [10]: 23.1 µM (active)
Potency [11]: 20 µM (active)

COc1cc(-c2cc(-c3ccc(N4CCNCC4)cc3)cnc2C)cc(OC)c1OC
Potency [13]: inactive
Potency [9]: inactive
Potency [1]: 19 µM (active)
Z-AUC [14]: -1.12 (inactive)
Z-AUC [14, 18]: -0.592
Z-AUC ([14]; measured here: PEO4 Z-AUC): -0.59
outcome [7]: inactive
outcome [10]: inactive

CN(Cc1ccc(C(=O)O)cc1)c1ccc(OCc2c(-c3c(Cl)cccc3Cl)noc2C2CC2)nc1C(F)(F)F
Potency [15]: 13.9 µM (active)
Potency [16]: 2.21 µM (active)
Potency [17]: 6.31 µM (active)
Potency [1]: 10.7 µM (active)
activity [2]: -2.57%
activity change, negative = inhibition [3]: -2.02%
activity [4]: -0.741%
activity [5]: 0.284%
Potency [6]: inactive
outcome [7]: inactive
Potency [8]: inactive
Potency [11]: inactive

Cn1cnc(-c2nccc3c(=O)[nH]c(OCCCC(F)(F)F)nc23)c1
Potency [6]: inactive
Potency [7]: 5.8 µM (active)
Potency [8]: inactive
Potency [11]: 6.31 µM (active)

O=C(c1ccc(F)c(F)c1Nc1ccc(I)cc1F)N1CC(O)([C@@H]2CCCCN2)C1
Potency [12]: 20.6 µM (active)
Potency [6]: inactive
Z-AUC [14]: -1.02 (inactive)
Z-AUC [14, 18]: -0.911
Z-AUC ([14]; measured here: PEO4 Z-AUC): -1.32
Potency [7]: 7.31 µM (active)

CNC(=O)c1cccc2cc(Oc3ccnc4cc(OCC5(N)CC5)c(OC)cc34)ccc12
Potency [9]: inactive
Potency [1]: 7.56 µM (active)
Potency [6]: inactive
Z-AUC [14]: 0.323 (inactive)
Z-AUC [14, 18]: 0.465
Z-AUC ([14]; measured here: PEO4 Z-AUC): 0.47
Potency [7]: 4.61 µM (active)
outcome [10]: inactive
Potency [8]: inactive

CNc1ccc([N+](=O)[O-])cc1-n1cnc(-c2ccc(C(F)(F)F)cc2)c1
Potency [9]: 0.756 µM (active)
Potency [1]: 3.01 µM (active)
Potency [6]: inactive
max response [7]: 1.42% (inactive)
max response [10]: -13.4% (inactive)
Potency [11]: inactive

CC/C(=C(\c1ccc(O)cc1)c1ccc(OCCNC)cc1)c1ccccc1
outcome [7]: inactive
outcome [10]: inactive
Potency [8]: inactive
Potency [11]: inactive

COc1cccc(CNC(=O)Nc2nc(-c3ccncc3)cs2)c1
Potency [9]: 0.601 µM (active)
Potency [1]: 0.239 µM (active)
max response [7]: -25.8% (inactive)
max response [10]: -7.04% (inactive)
Potency [8]: inactive
Potency [11]: inactive

Cn1nccc1Nc1nccc(-c2ccn([C@H](CO)c3ccc(Cl)c(F)c3)c(=O)c2)n1
Potency [12]: inactive
Potency [13]: inactive
Potency [1]: 19 µM (active)
Potency [6]: inactive
Z-AUC [14]: -0.731 (inactive)
Z-AUC [14, 18]: -0.241
Z-AUC ([14]; measured here: PEO4 Z-AUC): -0.296
outcome [7]: inactive
Potency [8]: inactive

C=C(C)[C@@H]1CC[C@]2(C(=O)O)CC[C@]3(C)C(CCC4[C@@]5(C)C[C@@H](O)[C@H](O)C(C)(C)C5CC[C@]43C)C12 (stereo partly drawn)
Potency [12]: inactive
Potency [6]: inactive
max response [7]: 4.85% (inactive)
max response [10]: -24.1% (inactive)
Potency [8]: inactive

N#CCC(C1CCCC1)n1cc(-c2ncnc3[nH]ccc23)cn1 (stereo not drawn)
Potency [9]: inactive
Potency [1]: 15.1 µM (active)
Potency [6]: inactive
max response [7]: -27.8% (inactive)
outcome [10]: inactive
Potency [8]: inactive
Potency [11]: inactive

Source: PubChem BioAssay (NCATS)
